Assay results as given in PubChem BioAssay (NCI).
This is part of a sample that, as a whole, favours compounds with a hit. Of some 83,000 tested, about 20% had one in any assay.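 Results are percent growth after 48 hours of single-concentration exposure. 100 means growth as in untreated cells, lower positive values show inhibition; negative values down to -100 show cell death.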 Calls of active or inactive are those of the source. Rule for the calls: active = growth percent below 10; inactive = the rest.

These compounds were tested on SK-MEL-28 melanoma (assay: NCI-60 one-dose screen, 48 h (100 = growth as untreated, 0 = no growth, -100 = all killed)). Conditions: 10 µM.

Row | SMILES | growth
1 | Clc1ccc(/C=C2\CCCC3C2=Nc2ccccc2NC3c2ccc(Cl)cc2)cc1 (stereo not given) | 101% (inactive)
2 | CCC(c1ccc(OC)cc1)C(CC)c1ccc(O)c(CN2CCN(C)CC2)c1 (stereo not given) | -13.2% (active)
3 | CC[C@@H](C(=O)[C@H](C)[C@H](O)[C@@H](C)[C@H]1O[C@H]([C@@H](CC)C(=O)N(CC)CC)CC[C@H]1C)C1O[C@]2(C=C[C@@H](O)[C@]3(CC[C@@](C)([C@H]4CC[C@](O)(CC)[C@H](C)O4)O3)O2)[C@H](C)C[C@@H]1C (stereo not given in full) | 27% (inactive)
4 | c1ccc(/C(=N\Nc2ccc3ccccc3n2)c2ccccn2)cc1 | 20.5% (inactive)
5 | O=C(NCCCNS(=O)(=O)c1ccc(Cl)cc1)Nc1ccc(-n2cc(-c3ccncc3)c(-c3ccc(Cl)c(O)c3)n2)cc1 | 40.7% (inactive)
6 | Nc1ncnc2c1ncn2C1(CO)OCC(O)C(O)C1O (stereo not given) | 105% (inactive)
7 | CN(C)CCOc1ccc(-c2nc3sccn3c2-c2ccnc(S(C)(=O)=O)n2)cc1 | 110% (inactive)
8 | CC[C@H]1OC(=O)[C@H](C)[C@@H](O[C@H]2C[C@@](C)(OC)[C@@H](O)[C@H](C)O2)[C@H](C)[C@@H](O[C@@H]2O[C@H](C)C[C@H](N(C)C)[C@H]2O)[C@](C)(OC)C/C(C)=C2/O[C@@]1(C)C=C2C | -57.1% (active)
9 | COc1cc(/C=C2\CCCC3=C2NC(N)=NC3c2cc(OC)c(OC)c(OC)c2)cc(OC)c1OC (stereo not given) | 24.9% (inactive)
10 | O=[N+]([O-])c1cccc(/C=N/NC(=S)NC23CC4CC(CC(C4)C2)C3)c1 | 85.4% (inactive)
11 | CNC(=O)c1cc(Oc2ccc3c(c2)sc2nc(-c4ccc(N)cc4)cn23)ccn1 | 66.1% (inactive)
12 | COc1ccc2c(c1)OC(N)=C(C#N)C2c1cc(OC)c(OC)c(OC)c1 (stereo not given) | 62.7% (inactive)
13 | S=C(NCc1ccccc1)NCc1ccccc1 | 107% (inactive)
14 | CC(=O)OC1C=CC(OC(C)=O)O1 (stereo not given) | 110% (inactive)
15 | Cc1ccc(Cl)cc1NC(=O)CCl | 98.5% (inactive)
16 | CCC(C)[C@H](NC(C)=O)C(=O)N[C@@H](CCCNC(=N)N)C(=O)N[C@@H](CCCCN)C(=O)N[C@@H](CC1CCC(O)CC1)C(=O)NC(C(=O)N[C@@H](CCSC)C(=O)N[C@@H](CCCNC(=N)N)C(=O)N[C@@]1(C)CCC/C=C\CCC[C@@](C)(C(=O)NC(C(=O)N[C@@H](CCC(=O)O)C(=O)N[C@@H](CC(C)C)C(=O)N[C@H](C(=O)N[C@@H](CCC(=O)O)C(N)=O)C(C)C)[C@@H](C)O)NC(=O)[C@H](CCC(N)=O)NC(=O)[C@H](CC(C)C)NC(=O)[C@H](CC(C)C)NC1=O)[C@@H](C)O (stereo not given in full) | 94.6% (inactive)
17 | COc1cc2cc(Oc3ccc(NC(=O)c4cccc(C(F)(F)F)c4)cc3)c(C)nc2cc1OC | 71.4% (inactive)
18 | COC(=O)C1(O)NC(=C(C#N)C#N)C(C#N)=C1C(=O)c1ccc(OC)c(OC)c1 (stereo not given) | 120% (inactive)
19 | COc1ccc(-c2onc(N)c2-c2cc(OC)c3c(c2)OCO3)cc1 | 47.4% (inactive)
20 | NC(N)=N/N=C(\c1ccccc1)C(O)c1ccccc1 (stereo not given) | 107% (inactive)
21 | COc1cc2cc(Oc3ccc(NC(=O)c4ccccc4)cc3)c(C)nc2cc1OC | 92.9% (inactive)
22 | CS(=O)(=O)c1nccc(-c2c(-c3cccc(OCc4ccc(F)cc4)c3)nc3sccn23)n1 | 62.8% (inactive)
23 | CCOC(=O)c1cc(C(=O)c2ccc(F)cc2F)n2ccccc12 | 115% (inactive)
24 | O=C(N/N=C/c1ccc(Cl)cc1)c1ccccc1Nc1cccc(C(F)(F)F)c1 | 79.8% (inactive)
25 | CC(C)(C)OC(=O)N1CCc2c(sc3ncnc(N/N=C/c4ccccc4Br)c23)C1 | 81.9% (inactive)
26 | CC(C)N(CCOc1ccc(-c2nc3sccn3c2-c2ccnc(S(C)(=O)=O)n2)cc1)C(C)C | 104% (inactive)
27 | CN(C)CCCOc1ccc(NC2=C(Cl)C(=O)C(Nc3ccc(OCCCN(C)C)cc3)=C(Cl)C2=O)cc1 | 39.4% (inactive)
28 | COc1cccc(C2C(C#N)=C(N)Oc3cc(N)ccc32)c1 (stereo not given) | 46.9% (inactive)
29 | Cc1ccc(NCCN(C)CC(C)O)c2c(=O)c3ccccc3sc12 (stereo not given) | 57% (inactive)
30 | CCCCN(CCCC)C(=O)[C@H](CC)[C@@H]1CC[C@@H](C)[C@@H]([C@H](C)[C@@H](O)[C@@H](C)C(=O)[C@H](CC)C2O[C@]3(C=C[C@@H](O)[C@]4(CC[C@@](C)([C@H]5CC[C@](O)(CC)[C@H](C)O5)O4)O3)[C@H](C)C[C@@H]2C)O1 (stereo not given in full) | 39.8% (inactive)
